Results filed as inconclusive are left out. Active and inactive are the calls of the source. Unless noted, calls come from the whole dose curve; as a rule, active = well fitted inhibition curve with a large enough effect; inconclusive = small, poorly fitted or top-dose-only effect; inactive = flat fitted curve, though single readings scatter.
Legend:
[1] = S16 Schwann cell PMP22 intronic element beta-lactamase assay (AID 624044; calls by dose curve; note: nearly all actives have a fitted effect of over 15% in size)
Method in brief: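 Beta-lactamase reporter under a PMP22 intronic regulatory element in stable S16 rat Schwann cells; 24 h compound exposure. 460 nm blue signal normalized between DMSO (0%) and potassium clavulanate, with 535 nm FRET tracking viability; curves classed by r2 and response.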

AA1029 = assay: qHTS profiling for inhibitors of Plasmodium falciparum proliferation (AID 504749); note: nearly all actives have a fitted effect of over 60% in size; conditions: P. falciparum in erythrocytes, SYBR Green DNA, 72 h; series mostly up to 12.8 µM
Method in brief: (§1)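 In a 72 h erythrocytic culture (37 C, humidified, 5% CO2) at 2.5% hematocrit and 0.3% starting parasitemia, compounds were tested; SYBR Green I in detergent lysis buffer stained parasite DNA overnight.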

ATS95 = assay: as above; conditions: P. falciparum in erythrocytes, SYBR Green DNA, 72 h; series mostly up to 12.8 µM
Method in brief: as §1

C2A = assay: as above; conditions: P. falciparum in erythrocytes, SYBR Green DNA, 72 h; series mostly up to 12.8 µM
Method in brief: as §1

CP191 = assay: as above; conditions: P. falciparum in erythrocytes, SYBR Green DNA, 72 h; series mostly up to 12.8 µM
Method in brief: as §1

CP238 = assay: as above; conditions: P. falciparum in erythrocytes, SYBR Green DNA, 72 h; series mostly up to 12.8 µM
Method in brief: as §1

CP252 = assay: as above; conditions: P. falciparum in erythrocytes, SYBR Green DNA, 72 h; series mostly up to 12.8 µM
Method in brief: as §1

CP256 = assay: as above; conditions: P. falciparum in erythrocytes, SYBR Green DNA, 72 h; series mostly up to 12.8 µM
Method in brief: as §1

ECU = assay: as above; conditions: P. falciparum in erythrocytes, SYBR Green DNA, 72 h; series mostly up to 12.8 µM
Method in brief: as §1

FAB9 = assay: as above; conditions: P. falciparum in erythrocytes, SYBR Green DNA, 72 h; series mostly up to 12.8 µM
Method in brief: as §1

JCK = assay: as above; conditions: P. falciparum in erythrocytes, SYBR Green DNA, 72 h; series mostly up to 12.8 µM
Method in brief: as §1

N140 = assay: as above; conditions: P. falciparum in erythrocytes, SYBR Green DNA, 72 h; series mostly up to 12.8 µM
Method in brief: as §1

PC15 = assay: as above; conditions: P. falciparum in erythrocytes, SYBR Green DNA, 72 h; series mostly up to 12.8 µM
Method in brief: as §1

PC49 = assay: as above; conditions: P. falciparum in erythrocytes, SYBR Green DNA, 72 h; series mostly up to 12.8 µM
Method in brief: as §1

TAB109 = assay: as above; conditions: P. falciparum in erythrocytes, SYBR Green DNA, 72 h; series mostly up to 12.8 µM
Method in brief: as §1

TAB165 = assay: as above; conditions: P. falciparum in erythrocytes, SYBR Green DNA, 72 h; series mostly up to 12.8 µM
Method in brief: as §1

CP192 = assay: as above; conditions: P. falciparum in erythrocytes, SYBR Green DNA, 72 h; series mostly up to 12.8 µM
Method in brief: as §1

CP262 = assay: as above; conditions: P. falciparum in erythrocytes, SYBR Green DNA, 72 h; series mostly up to 12.8 µM
Method in brief: as §1

CP305 = assay: as above; conditions: P. falciparum in erythrocytes, SYBR Green DNA, 72 h; series mostly up to 12.8 µM
Method in brief: as §1

CP329 = assay: as above; conditions: P. falciparum in erythrocytes, SYBR Green DNA, 72 h; series mostly up to 12.8 µM
Method in brief: as §1

Measured: Potency

CC(=O)N(C[C@@H](C)C(=O)O)c1c(I)cc(I)c(N)c1I
not listed: CP192 | CP262 | CP305 | CP329
inactive: all other assays above

CC[N+](CC)(CC)CC[C@](O)(c1ccccc1)C1CCCCC1
not listed: FAB9
inactive: all other assays above

CC[C@@H]1OC(=O)[C@H](C)[C@H](O[C@@H]2C[C@](C)(OC)[C@H](O)[C@H](C)O2)[C@H](C)[C@H](O[C@@H]2O[C@@H](C)C[C@@H](N(C)C)[C@@H]2O)[C@](C)(O)C[C@H](C)C(=NOCOCCOC)[C@H](C)[C@H](O)[C@]1(C)O
not listed: CP191 | CP252 | CP256
inactive: all other assays above

CO[C@]1(NC(=O)C2SC(=C(C(N)=O)C(=O)O)S2)C(=O)N2C(C(=O)O)=C(CSc3nnnn3C)CS[C@H]21 (some centres not stated)
inactive: all assays above

COc1ccc([C@@H]2CC(=O)c3c(O)cc(O[C@H]4O[C@@H](CO[C@H]5O[C@@H](C)[C@@H](O)[C@@H](O)[C@@H]5O)[C@@H](O)[C@@H](O)[C@@H]4O)cc3O2)cc1O
not listed: [1] | CP192
inactive: all other assays above

CCOC(=O)[C@H](CCc1ccccc1)N[C@@H](C)C(=O)N1[C@H](C(=O)O)C[C@H]2CCC[C@@H]21
not listed: CP329
inactive: all other assays above

CC(=O)OCC(=O)[C@@]1(O)CC[C@@H]2[C@H]3CCC4=CC(=O)C=C[C@]4(C)[C@]3(F)[C@@H](O)C[C@@]21C
inactive: all assays above

C[C@H](N[C@@H](C)COc1ccccc1)[C@H](O)c1ccc(O)cc1
inactive: all assays above

CO[C@H]1[C@@H](OC(N)=O)[C@H](O)[C@@H](Oc2ccc3c(O)c(NC(=O)c4ccc(O)c(CC=C(C)C)c4)c(=O)oc3c2C)OC1(C)C
not listed: [1]
inactive: all other assays above

O=C1O[C@H](CN2CCOCC2)CN1/N=C\c1ccc([N+](=O)[O-])o1
not listed: AA1029 | ECU | N140 | PC49 | TAB109 | TAB165
inactive: all other assays above

CC(=O)[C@@]1(O)CC[C@H]2[C@H]3C[C@@H](C)C4=CC(=O)C=C[C@]4(C)[C@@]3(F)[C@@H](O)C[C@]21C
inactive: all assays above

Source: PubChem BioAssay (NCATS)
